Measurements reported in the supplement of paper PMC11732987, “Enantioselective OTUD7B fragment discovery through chemoproteomics screening and high-throughput optimisation” (Communications Chemistry, 2025).

Key:
Experiment in all cases: log2 ratio of Biotin-Ahx-Ub-VS probe labelling (fragment/DMSO); higher = less target engagement (more negative = stronger competition), active = hit call of the paper (q ≤ 0.05, log2 ratio ≤ -1)
Details in all cases: compound concentration: 200 uM; treatment time: 3 h
USP9X = USP9X (UniProt Q93008)
How it was run: (§1)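 HEK293T lysate in Tris/CHAPS/IGEPAL buffer with protease inhibitors (495 µg per sample) was given fragment at 200 µM or vehicle for 3 h, in triplicate. It then received Biotin-Ahx-Ub-VS at 0.5 µM final for 1 h. Labelled DUBs were NeutrAvidin-enriched, digested with LysC and trypsin, and run by diaPASEF LC-MS/MS. Values are average log2 fragment/vehicle ratios by unpaired t-test on global-median-normalised Spectronaut quantities of proteins with ≥2 unique peptides.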

UniProt O00487 = biological target: UniProt O00487
Sequence of UniProt O00487 (O00487 whole entry): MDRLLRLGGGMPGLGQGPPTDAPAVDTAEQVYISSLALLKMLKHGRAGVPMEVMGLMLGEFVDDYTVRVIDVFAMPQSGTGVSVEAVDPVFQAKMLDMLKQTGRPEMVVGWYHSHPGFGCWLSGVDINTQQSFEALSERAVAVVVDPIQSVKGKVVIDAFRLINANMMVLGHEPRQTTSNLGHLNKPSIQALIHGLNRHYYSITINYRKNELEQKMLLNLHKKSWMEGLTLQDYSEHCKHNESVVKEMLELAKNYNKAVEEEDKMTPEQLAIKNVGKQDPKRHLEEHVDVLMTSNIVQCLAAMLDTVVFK
How it was run: as §1

UniProt O00507 = biological target: UniProt O00507
Sequence of UniProt O00507 (O00507 whole entry): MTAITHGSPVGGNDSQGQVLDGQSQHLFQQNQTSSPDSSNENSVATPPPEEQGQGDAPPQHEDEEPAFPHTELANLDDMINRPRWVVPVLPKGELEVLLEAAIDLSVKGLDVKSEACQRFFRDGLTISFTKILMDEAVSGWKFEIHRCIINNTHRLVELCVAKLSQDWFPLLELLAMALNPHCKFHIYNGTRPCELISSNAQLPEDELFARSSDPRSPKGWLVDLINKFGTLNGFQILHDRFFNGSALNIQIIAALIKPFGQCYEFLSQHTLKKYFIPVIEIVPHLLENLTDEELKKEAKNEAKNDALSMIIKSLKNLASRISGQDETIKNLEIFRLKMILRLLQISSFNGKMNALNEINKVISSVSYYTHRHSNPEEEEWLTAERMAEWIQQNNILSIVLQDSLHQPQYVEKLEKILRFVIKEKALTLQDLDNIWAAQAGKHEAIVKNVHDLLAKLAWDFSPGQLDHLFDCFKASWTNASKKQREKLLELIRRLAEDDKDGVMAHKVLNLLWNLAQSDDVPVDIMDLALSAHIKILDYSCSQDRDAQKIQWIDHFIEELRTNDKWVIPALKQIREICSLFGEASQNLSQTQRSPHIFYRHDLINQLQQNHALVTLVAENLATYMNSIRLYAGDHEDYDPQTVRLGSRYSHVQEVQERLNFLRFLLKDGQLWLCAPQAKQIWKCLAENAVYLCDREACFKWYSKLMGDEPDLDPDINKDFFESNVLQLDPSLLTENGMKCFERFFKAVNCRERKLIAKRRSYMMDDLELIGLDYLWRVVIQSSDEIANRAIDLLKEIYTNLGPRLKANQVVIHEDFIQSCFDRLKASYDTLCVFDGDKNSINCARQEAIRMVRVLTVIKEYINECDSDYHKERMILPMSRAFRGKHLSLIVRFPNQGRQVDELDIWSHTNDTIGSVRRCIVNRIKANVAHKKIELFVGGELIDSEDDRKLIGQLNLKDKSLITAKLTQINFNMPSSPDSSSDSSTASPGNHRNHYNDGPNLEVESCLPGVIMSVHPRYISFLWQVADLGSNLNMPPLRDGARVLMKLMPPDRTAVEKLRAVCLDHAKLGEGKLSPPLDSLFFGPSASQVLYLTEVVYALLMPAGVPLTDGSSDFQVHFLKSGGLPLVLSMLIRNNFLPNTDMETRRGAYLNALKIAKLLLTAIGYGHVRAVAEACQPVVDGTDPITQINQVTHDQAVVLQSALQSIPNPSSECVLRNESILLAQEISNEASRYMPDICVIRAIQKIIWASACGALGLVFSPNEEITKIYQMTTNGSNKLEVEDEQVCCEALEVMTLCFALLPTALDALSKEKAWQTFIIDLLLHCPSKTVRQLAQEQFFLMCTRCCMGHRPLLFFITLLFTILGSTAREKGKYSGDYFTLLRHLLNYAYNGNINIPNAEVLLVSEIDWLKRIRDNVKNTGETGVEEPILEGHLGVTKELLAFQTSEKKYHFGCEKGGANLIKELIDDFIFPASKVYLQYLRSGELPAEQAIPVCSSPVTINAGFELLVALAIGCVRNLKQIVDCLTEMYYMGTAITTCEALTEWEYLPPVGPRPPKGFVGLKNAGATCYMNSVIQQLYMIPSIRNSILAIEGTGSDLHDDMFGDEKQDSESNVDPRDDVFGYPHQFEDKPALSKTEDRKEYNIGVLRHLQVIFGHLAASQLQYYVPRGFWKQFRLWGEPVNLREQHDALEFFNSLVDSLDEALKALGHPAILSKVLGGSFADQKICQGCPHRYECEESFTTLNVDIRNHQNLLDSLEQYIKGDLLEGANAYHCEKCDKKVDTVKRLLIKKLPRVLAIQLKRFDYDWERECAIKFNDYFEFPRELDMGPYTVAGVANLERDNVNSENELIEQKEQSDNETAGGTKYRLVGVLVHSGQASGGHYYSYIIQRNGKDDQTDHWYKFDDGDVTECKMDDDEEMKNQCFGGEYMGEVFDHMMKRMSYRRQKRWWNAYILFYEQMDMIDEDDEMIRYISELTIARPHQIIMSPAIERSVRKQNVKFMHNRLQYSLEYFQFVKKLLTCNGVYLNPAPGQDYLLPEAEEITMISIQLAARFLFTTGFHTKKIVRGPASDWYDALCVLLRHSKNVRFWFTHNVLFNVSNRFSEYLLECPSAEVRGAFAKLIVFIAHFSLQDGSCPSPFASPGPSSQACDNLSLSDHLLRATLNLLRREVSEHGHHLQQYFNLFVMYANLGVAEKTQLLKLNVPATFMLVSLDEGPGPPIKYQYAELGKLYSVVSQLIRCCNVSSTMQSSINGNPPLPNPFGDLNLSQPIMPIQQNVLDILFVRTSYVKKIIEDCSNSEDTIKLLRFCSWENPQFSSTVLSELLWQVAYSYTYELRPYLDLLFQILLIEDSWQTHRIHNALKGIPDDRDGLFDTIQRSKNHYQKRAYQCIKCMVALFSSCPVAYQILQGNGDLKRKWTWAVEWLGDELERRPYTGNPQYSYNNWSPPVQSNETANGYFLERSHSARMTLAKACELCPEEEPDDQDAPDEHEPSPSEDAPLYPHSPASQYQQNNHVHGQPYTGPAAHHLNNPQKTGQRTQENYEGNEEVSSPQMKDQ
How it was run: as §1

UniProt P51784 = biological target: UniProt P51784
Sequence of UniProt P51784 (P51784 whole entry): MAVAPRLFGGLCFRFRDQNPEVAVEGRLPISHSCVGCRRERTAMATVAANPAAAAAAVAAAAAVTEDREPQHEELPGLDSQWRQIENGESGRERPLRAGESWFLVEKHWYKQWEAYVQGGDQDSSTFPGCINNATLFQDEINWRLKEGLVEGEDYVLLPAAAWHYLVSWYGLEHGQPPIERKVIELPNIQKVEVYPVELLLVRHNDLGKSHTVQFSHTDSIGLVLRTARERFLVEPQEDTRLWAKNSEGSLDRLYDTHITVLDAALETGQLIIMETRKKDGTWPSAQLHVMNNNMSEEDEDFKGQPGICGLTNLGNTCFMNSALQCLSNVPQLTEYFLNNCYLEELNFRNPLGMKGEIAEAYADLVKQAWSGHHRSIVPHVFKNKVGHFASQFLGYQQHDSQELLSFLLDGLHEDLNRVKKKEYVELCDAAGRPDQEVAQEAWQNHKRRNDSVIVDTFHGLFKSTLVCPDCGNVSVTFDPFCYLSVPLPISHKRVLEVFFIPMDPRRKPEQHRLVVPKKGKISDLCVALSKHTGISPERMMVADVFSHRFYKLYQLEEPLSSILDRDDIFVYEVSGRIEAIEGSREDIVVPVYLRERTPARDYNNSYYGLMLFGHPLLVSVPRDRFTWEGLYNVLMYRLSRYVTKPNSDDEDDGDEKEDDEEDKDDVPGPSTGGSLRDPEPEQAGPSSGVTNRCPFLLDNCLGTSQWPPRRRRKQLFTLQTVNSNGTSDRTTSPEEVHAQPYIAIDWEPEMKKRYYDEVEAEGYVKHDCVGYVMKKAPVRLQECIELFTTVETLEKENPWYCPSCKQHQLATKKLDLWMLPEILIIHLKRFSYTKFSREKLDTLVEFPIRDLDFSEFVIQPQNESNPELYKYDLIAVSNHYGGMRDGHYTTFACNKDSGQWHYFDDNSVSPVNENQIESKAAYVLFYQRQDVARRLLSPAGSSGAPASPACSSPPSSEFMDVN
How it was run: as §1

UniProt Q5T2D3 = biological target: T1, UniProt Q5T2D3
T1 sequence (whole entry): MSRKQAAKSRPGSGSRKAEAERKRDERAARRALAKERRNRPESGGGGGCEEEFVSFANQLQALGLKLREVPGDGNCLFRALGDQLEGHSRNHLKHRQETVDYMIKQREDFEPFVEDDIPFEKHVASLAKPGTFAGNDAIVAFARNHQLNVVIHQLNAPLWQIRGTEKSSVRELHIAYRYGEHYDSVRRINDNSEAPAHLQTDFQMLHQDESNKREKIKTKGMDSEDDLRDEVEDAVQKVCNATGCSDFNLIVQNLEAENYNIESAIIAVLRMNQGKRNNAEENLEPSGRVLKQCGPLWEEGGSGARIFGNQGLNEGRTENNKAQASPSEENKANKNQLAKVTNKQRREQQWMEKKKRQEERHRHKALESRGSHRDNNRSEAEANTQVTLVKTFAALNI
How it was run: as §1

UniProt Q8TE49 = biological target: T2, UniProt Q8TE49
T2 sequence (whole entry): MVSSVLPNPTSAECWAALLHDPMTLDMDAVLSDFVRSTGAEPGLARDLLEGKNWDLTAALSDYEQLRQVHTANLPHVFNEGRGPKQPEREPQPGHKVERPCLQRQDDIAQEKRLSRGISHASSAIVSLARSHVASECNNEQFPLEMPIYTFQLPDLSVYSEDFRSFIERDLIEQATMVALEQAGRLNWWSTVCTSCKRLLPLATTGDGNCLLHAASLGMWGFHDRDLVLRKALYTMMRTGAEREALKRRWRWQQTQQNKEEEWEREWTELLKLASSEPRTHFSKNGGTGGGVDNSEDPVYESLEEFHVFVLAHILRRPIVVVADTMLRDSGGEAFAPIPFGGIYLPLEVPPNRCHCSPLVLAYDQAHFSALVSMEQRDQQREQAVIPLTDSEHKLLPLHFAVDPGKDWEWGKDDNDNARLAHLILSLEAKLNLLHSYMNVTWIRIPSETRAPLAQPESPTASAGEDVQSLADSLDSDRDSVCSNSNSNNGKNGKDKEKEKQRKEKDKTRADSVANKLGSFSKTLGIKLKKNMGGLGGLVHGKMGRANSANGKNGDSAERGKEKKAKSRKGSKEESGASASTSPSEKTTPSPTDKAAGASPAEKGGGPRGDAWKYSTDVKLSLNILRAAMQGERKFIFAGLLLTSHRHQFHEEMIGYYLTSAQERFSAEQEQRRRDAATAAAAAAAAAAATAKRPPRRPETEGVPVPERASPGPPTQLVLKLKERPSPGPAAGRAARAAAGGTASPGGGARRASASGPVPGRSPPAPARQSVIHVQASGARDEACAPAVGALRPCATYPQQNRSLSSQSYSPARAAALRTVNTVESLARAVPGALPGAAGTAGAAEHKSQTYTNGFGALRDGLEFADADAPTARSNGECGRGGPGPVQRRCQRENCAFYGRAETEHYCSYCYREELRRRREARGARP
How it was run: as §1

UniProt Q9P2H5 = biological target: T3, UniProt Q9P2H5
T3 sequence (whole entry): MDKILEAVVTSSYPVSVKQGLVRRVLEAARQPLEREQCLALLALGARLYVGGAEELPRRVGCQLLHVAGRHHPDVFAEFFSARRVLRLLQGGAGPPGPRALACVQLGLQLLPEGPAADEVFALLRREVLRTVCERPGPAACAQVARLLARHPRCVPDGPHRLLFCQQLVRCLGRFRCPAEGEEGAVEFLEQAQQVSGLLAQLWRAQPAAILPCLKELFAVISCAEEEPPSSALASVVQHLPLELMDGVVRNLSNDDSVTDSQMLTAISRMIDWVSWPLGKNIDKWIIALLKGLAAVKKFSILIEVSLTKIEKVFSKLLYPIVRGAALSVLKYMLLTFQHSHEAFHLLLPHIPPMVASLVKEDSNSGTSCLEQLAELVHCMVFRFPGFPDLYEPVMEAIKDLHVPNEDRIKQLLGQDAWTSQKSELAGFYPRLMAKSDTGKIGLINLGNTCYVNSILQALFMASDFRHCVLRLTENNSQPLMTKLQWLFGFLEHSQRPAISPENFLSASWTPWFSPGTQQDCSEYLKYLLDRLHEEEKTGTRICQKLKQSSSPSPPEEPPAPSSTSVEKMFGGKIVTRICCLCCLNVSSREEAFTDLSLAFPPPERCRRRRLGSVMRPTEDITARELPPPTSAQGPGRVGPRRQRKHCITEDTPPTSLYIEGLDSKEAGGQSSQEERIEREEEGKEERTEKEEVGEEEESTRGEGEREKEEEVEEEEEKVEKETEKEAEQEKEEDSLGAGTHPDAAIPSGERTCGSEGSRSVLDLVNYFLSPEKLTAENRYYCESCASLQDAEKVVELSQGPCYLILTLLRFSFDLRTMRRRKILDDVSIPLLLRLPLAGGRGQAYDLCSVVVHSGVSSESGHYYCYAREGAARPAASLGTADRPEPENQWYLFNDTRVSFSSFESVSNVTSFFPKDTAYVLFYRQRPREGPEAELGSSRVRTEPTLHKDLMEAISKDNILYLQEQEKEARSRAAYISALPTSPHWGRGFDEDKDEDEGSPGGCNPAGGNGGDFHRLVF
How it was run: as §1

UniProt Q9UGI0 = biological target: T4, UniProt Q9UGI0
T4 sequence (whole entry): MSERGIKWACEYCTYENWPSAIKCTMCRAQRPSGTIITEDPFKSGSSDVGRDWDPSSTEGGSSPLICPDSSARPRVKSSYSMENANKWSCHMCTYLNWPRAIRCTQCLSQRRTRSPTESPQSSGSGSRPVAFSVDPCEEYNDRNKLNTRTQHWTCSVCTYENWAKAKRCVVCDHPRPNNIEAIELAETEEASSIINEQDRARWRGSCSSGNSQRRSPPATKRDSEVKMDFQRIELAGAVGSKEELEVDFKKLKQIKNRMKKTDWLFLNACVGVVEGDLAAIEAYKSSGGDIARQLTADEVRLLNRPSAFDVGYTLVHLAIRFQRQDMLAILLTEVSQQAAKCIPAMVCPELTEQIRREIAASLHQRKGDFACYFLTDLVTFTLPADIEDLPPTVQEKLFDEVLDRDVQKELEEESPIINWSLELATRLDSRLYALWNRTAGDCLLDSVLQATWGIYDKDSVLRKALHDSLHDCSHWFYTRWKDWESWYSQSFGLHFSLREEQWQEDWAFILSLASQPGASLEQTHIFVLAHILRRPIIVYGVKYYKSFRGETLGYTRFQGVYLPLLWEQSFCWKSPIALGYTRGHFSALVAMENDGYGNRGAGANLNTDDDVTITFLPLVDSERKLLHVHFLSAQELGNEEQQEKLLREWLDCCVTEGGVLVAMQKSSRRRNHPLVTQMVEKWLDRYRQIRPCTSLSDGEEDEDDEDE
How it was run: as §1

YOD1 = biological target: T5, YOD1 (UniProt Q5VVQ6)
T5 sequence (whole entry): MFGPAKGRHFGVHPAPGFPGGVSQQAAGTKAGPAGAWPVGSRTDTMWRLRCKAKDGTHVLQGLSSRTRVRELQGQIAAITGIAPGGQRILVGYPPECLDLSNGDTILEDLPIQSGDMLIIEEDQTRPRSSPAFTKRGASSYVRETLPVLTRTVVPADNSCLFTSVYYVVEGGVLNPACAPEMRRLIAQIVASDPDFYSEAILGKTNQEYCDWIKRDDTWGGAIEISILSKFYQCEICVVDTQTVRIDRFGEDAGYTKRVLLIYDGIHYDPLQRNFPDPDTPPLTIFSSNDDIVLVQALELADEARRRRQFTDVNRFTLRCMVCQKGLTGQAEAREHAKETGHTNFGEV
How it was run: as §1

Measured: log2 ratio of Biotin-Ahx-Ub-VS probe labelling

O=C(CCl)Nc1cccc(NC(=O)c2ccccc2)c1
inactive: USP9X 0.246 | UniProt O00487 0.00956 | UniProt O00507 0.236 | UniProt P51784 0.295 | UniProt Q5T2D3 0.263 | UniProt Q8TE49 -0.0536 | UniProt Q9P2H5 -0.23 | UniProt Q9UGI0 0.0168 | YOD1 0.288
